Counter-ions that a name gives are not always drawn.
Key:
Assay in all cases: Euclidean distance of Cell Painting phenotypic profile (signed KS, 77 features) to DMSO centroid (dimensionless distance); 5 or 10 uM (library dependent); higher = stronger phenotypic change vs DMSO (phenoactivity)
Conditions in all cases: 48 h
[1] = test system: 786-O
Method in brief: (§1)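 Harmony extracted 77 features from 20X confocal images (9 fields/well) of stained cells, scoring each as a signed Kolmogorov-Smirnov statistic against same-plate vehicle wells. The cells, five cancer lines and a healthy fibroblast line, had received library compounds for 48 h at 10 or 5 uM depending on library, with 0.1% DMSO final. Phenoactivity is the Euclidean distance from each plate-position-corrected, correlation-weighted, top-dose replicate-averaged profile to the median vehicle profile.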

[2] = test system: A549
Method in brief: as §1

[3] = test system: DU145
Method in brief: as §1

[4] = test system: FB
Method in brief: as §1

[5] = test system: HEPG2
Method in brief: as §1

[6] = test system: OVCAR4
Method in brief: as §1

Structure (SMILES)	Euclidean distance [1]	Euclidean distance [2]	Euclidean distance [3]	Euclidean distance [4]	Euclidean distance [5]	Euclidean distance [6]
O=C(CCCCCN1C(=O)c2cccc3cccc(c23)C1=O)NO [Scriptaid]	3.19	3.02	2.28	3.75	2.92	3.33
CCNC(=O)[C@@H]1CCCN1C(=O)[C@H](CCCNC(=N)N)NC(=O)[C@H](CC(C)C)NC(=O)[C@@H](CC(C)C)NC(=O)[C@H](Cc1ccc(O)cc1)NC(=O)[C@H](CO)NC(=O)[C@H](Cc1c[nH]c2ccccc12)NC(=O)[C@H](Cc1c[nH]cn1)NC(=O)[C@@H]1CCC(=O)N1 [Leuprolide Acetate]	0.73	0.754	0.992	0.659	0.515	0.971
N#Cc1ccc([C@H]2CCc3cncn32)c(F)c1 [Osilodrostat (LCI699)]	1.39	1.28	1.56	1.68	0.588	1.57
CC1C(=O)OC2C(O)C34C5CC(C(C)(C)C)C36C(OC(=O)C6O)OC4(C(=O)O5)C12O (configuration not stated) [Ginkgolide B]	0.999	1.63	0.921	1.25	2.11	1.3
N=C(N)NCCN1CCCCCCC1 [Guanethidine Monosulfate]	1.05	1.78	0.775	1.38	0.975	1.68
Cc1ccc(-c2cc(C(F)(F)F)nn2-c2ccc(S(N)(=O)=O)cc2)cc1 [Celecoxib]	1.6	1.23	1.67	1.09	1.08	1.37
O=C(CCCCCCC(=O)NO)NO [Suberohydroxamic acid]	1.22	1.22	1.18	2.06	1.84	1.28
Cc1[nH]nc2ccc(-c3cncc(OC[C@@H](N)Cc4ccccc4)c3)cc12	4.66	4.28	3.94	5.02	3.37	5.52
Oc1c(Cl)cc(Cl)cc1Sc1cc(Cl)cc(Cl)c1O [Bithionol]	0.758	0.588	0.524	0.97	1.02	1.23
O=C(O)CCCc1ccccc1 [Sodium Phenylbutyrate]	0.697	0.666	1.02	0.829	0.249	1.01
COc1c(C)cnc(Cn2cnc3c(Cl)nc(N)nc32)c1C	3.02	3.08	3.08	3.34	4.24	3.08
CC(C)(C)C(=O)Oc1ccc(S(=O)(=O)Nc2ccccc2C(=O)NCC(=O)O)cc1 [Sivelestat sodium tetrahydrate]	0.925	0.568	1.32	1.57	0.892	1.28
CN1C(=O)[C@@H](NC(=O)c2n[nH]c(Cc3ccccc3)n2)COc2ccccc21	0.778	1.15	1.8	1.02	0.727	1.12
CO[C@@H]1[C@@H](O[C@@H]2O[C@H](C)[C@@H](O[C@H]3C[C@@](C)(O)[C@@H](OC(=O)CC(C)C)[C@H](C)O3)[C@H](N(C)C)[C@H]2O)[C@@H](CC=O)C[C@@H](C)[C@@H](O)/C=C/C=C/C[C@@H](C)OC(=O)C[C@H]1O [Kitasamycin]	0.871	1.1	1.49	0.973	0.78	0.761
NC(=O)c1cccc(-c2cccc(OC(=O)NC3CCCCC3)c2)c1	0.656	0.944	0.753	0.99	1.61	1.17
NC(=O)[C@@H]1CCCN1C(=O)[C@H](Cc1c[nH]cn1)NC(=O)[C@@H]1CCC(=O)N1 [Protirelin]	1.34	0.937	0.758	1.31	0.44	0.947
N=C(NOCC(O)CN1CCCCC1)c1cccnc1 (configuration not stated)	1.13	0.912	1.06	1.33	0.604	1.05
CC(=O)[C@H]1CC[C@H]2[C@@H]3C=CC4=CC(=O)CC[C@@]4(C)[C@@H]3CC[C@]12C [Dydrogesterone]	0.672	0.859	0.732	1.15	1.01	0.899
Nc1ccc(S(=O)(=O)c2ccc(N)cc2)cc1 [Dapson]	1.45	2.62	2.45	1.64	0.497	1.8
CNC1CCCN(c2c(F)cc3c(=O)c(C(=O)O)cn(C4CC4)c3c2OC)C1 (configuration not stated) [Balofloxacin Dihydrate]	0.976	0.602	0.831	1.09	1.13	1.02
O=S(=O)(c1ccccc1)N(CC(F)(F)F)c1ccc(C(O)(C(F)(F)F)C(F)(F)F)cc1	1.13	1.85	1.07	1.62	2.12	1.43
COc1ccc(CC(C)(C)NC[C@H](O)c2cc(O)cc3c2OCC(=O)N3)cc1 [Olodaterol hydrochloride]	1.07	0.364	1.21	1.12	0.379	1.1
